In ChEMBL document CHEMBL3988442, “University of Dundee, Small-Polar-MMV Screening Library” (2021):
In all, about 69,000 compounds went through this assay and about 10 (0.01%) showed an effect of 50% or more. The sample holds strong results, similar compounds and a random draw of the others, so the mix is not that of the screen.

molecular target: ClpP1P2 (Mycobacterium tuberculosis (strain ATCC 25618 / H37Rv)) (UniProt P9WPC5+P9WPC3); assay: in vitro assay to detect presence of AMC directly proportional to the activity of ClpP1P2. GHDDI collaboration.; format: functional; set-up: scale not given: direction of the effect not stated beside the values; conditions: 50 µM

| Compound | Percent Effect |
| --- | --- |
| O=C(N1CCCC1)N1C[C@H]2CC[C@@H]1CN(Cc1ccncc1)C2 | -3.97% |
| CC1=N[C@@]2(CC[C@@H]3CN(CC4CC4)C[C@@H]32)C(=O)N1CC1CC1 | -5.13% |
| CN1C[C@@H](F)[C@@H](OCc2nc3ccc(C#N)cc3[nH]2)C1 | -10.4% |
| CN(C)S(=O)(=O)N1C[C@@H]2CC[C@H](C1)N(Cc1ccc3c(c1)OCCO3)C2 | -5.61% |
| Cc1ccc([C@]2(O)CC[C@H]3CN(Cc4ccncc4)C[C@H]32)nc1 | 23.9% |
| COc1ccc(N2CCN(C(=O)[C@H]3[C@@H]4CNC[C@@H]43)CC2(C)C)cc1 | -7.82% |
| O=C1CC[C@]2(CC[C@@H](NCc3cccnc3)CC2)N1Cc1ccccc1 | 9.66% |
| CN(C)CCN1CCO[C@H]2CN(Cc3ccccn3)C[C@H]21 | 1.87% |
| CCS(=O)(=O)N1CC[C@@H]2[C@H](COCC3CC3)CN(C)C(=O)[C@@H]2CC1 | -4.29% |
| Cc1nn(C)c(C)c1S(=O)(=O)N1CC[C@H]2O[C@@H](C)C[C@H]2C1 | 9.45% |
| CN1C[C@H]2CN(C(=O)c3ccc4c(c3)OCO4)CCN2C1=O | -1.11% |
| COc1ccc(CN2CCCC2)cc1Oc1ccc2c(c1)CC(CN)O2 (centres undefined) | -30% |
| O=C(O)[C@@]12CN(c3cnccn3)C[C@@H]1CN(C1CCOCC1)C2 | -12.3% |
| CN(C)C(=O)[C@@H]1C[C@@H]2CCN(Cc3ccncc3)C[C@@H]2O1 | 7.41% |
| O=C(CCC(F)(F)F)N1CCN(Cc2ccncc2)[C@@H]2CS(=O)(=O)C[C@@H]21 | -11.9% |
| CC(C)=CCN1C[C@H]2CC[C@@H]1CN(CCC(=O)NCc1ccco1)C2 | -17.3% |
| CCSCCNC(=O)c1ccc(S(=O)(=O)N2C[C@@H]3C[C@H]2CN3)cc1 | 9.91% |
| NS(=O)(=O)N1CCc2ccc(NC(=O)CC(F)(F)F)cc21 | -1.98% |
| Cn1ccnc1CN1CCO[C@H]2C(CNC(=O)c3ccco3)CC[C@@H]21 (some centres undefined) | 0.912% |
| CC(C)NC(=O)[C@H]1C[C@@H]2[C@@H](C1)OCCN2Cc1nccs1 | -14.4% |
| Cc1cc2cc(C(=O)N3CCN(CCO)[C@@H]4CS(=O)(=O)C[C@@H]43)ccc2o1 | -4.08% |
| CCN(Cc1ccccc1)Cc1nc2c(cnn2C)c(=O)[nH]1 | -16.6% |
| O=C1CC[C@H]2[C@H](CCN2C(=O)C2CCOC2)N1Cc1ccncc1 (some centres undefined) | 0.241% |
| Cc1ncsc1CN1C[C@@H](OCC(=O)N(C)C)[C@H]2OCCC[C@H]21 | -2.89% |
| NCC1Cc2cc(Oc3cc(F)c(CN4CCCC4)c(F)c3)ccc2O1 (centres undefined) | 72.6% |

| Compound | Percent Effect |
| --- | --- |
| Cc1cnc(N2C[C@H]3CCCC(N(C)Cc4ccccn4)[C@H]3C2)nc1 (some centres undefined) | 6.27% |
| CCCS(=O)(=O)N1C[C@@H]2CN(Cc3ccoc3)CCO[C@@H]2C1 | 2.92% |
| c1cc(CN2CCO[C@@H]3CNC[C@@H]32)co1 | -6.86% |
| O=C(c1ccoc1)N1CC[C@@H]2O[C@@H](COCCN3CCCC3)CC[C@@H]21 | 8.08% |
| COc1ncccc1CN1C[C@@H]2COC[C@]2(COCC2CC2)C1 | -9.86% |
| Cc1nccc([C@@H]2C[C@@H]3CCN(Cc4c(C)noc4C)C[C@H]3O2)n1 | 9.38% |
| Cc1noc(C)c1CN1C[C@H](OCC(=O)N(C)C)[C@H]2OCCC[C@H]21 | -8.82% |
| CCN1C[C@H]2CCN(Cc3ccncc3)C(=O)[C@@H]2C1 | -1.34% |
| C[C@H]1C[C@H]2CN(C(=O)c3cccc4c3OCCO4)CC[C@H]2O1 | -0.751% |
| COCCN1C[C@@H]2[C@@H](OC)CCN(S(=O)(=O)c3cccnc3)[C@@H]2C1 | -10.6% |
| COc1ncccc1C(=O)N1CC[C@H]2C[C@@H](c3ccncn3)O[C@@H]2C1 | -7.36% |
| Cc1ncccc1NC(=O)[C@H]1C[C@@H]2CCN(Cc3ccsc3)C[C@H]2O1 | -3.15% |
| O=C(C[C@H]1[C@H]2CN(Cc3ccc(F)cc3)C[C@@H]12)N1CCCC1 | -10.3% |
| CNC(=O)[C@@H]1C[C@H]2CN(Cc3c(C)noc3C)C[C@H]2N1C(C)C | -4.22% |
| COCCC(=O)N1CCC2(COCc3c(C)nc(NCC4CC4)nc32)C1 (centres undefined) | 11.8% |
| Cc1ccc2[nH]c(CO[C@H]3CN(C(=O)C4CC4)C[C@H]3F)nc2c1 | -1.53% |
| O=C(N1CCOCC1)N1C[C@H]2CC[C@@H]1CN(C1Cc3ccccc3C1)C2 | 4.16% |
| O=C(CCc1ccccc1)N1C[C@H]2CCN[C@H]2C1 | 0.746% |
| COCCN1CC[C@H]2CN(Cc3ccc(C)s3)C[C@@H]2C1=O | -2.27% |
| Cc1nc(CN2CCO[C@@H]3CN(Cc4ccccn4)CC[C@@H]3C2)cs1 | -1.41% |
| O[C@@H]1C[C@@](CNCC2CCCC2)(COc2cccnc2)C[C@@H]1O | -0.271% |
| CCC1=N[C@@]2(CC[C@@H]3CN(S(=O)(=O)CC)C[C@@H]32)C(=O)N1CC | -9.65% |
| O=C(NC1CCC1)[C@@H]1C[C@@H]2CCN(Cc3cccs3)C[C@@H]2O1 | -6.23% |
| O=C(c1ccncc1)N1C[C@@H]2OCCN(CCN3CCCC3)[C@@H]2C1 | -8.83% |
| CN(C)C(=O)N1CCC[C@]2(C(=O)N(C)C)CN(c3ccccn3)C[C@@H]2C1 | -16.1% |

| Compound | Percent Effect |
| --- | --- |
| O=C(c1ncccn1)N1C[C@@H]2CC[C@H](Oc3cccc(F)c3)[C@@H]2C1 | -9.72% |
| CN(C)S(=O)(=O)N1CC[C@]2(O)CCN(Cc3cccc(C#N)c3)C[C@@H]2C1 | -12.9% |
| COCCN1CCN(C(=O)c2ccccc2C(C)=O)[C@H]2CS(=O)(=O)C[C@H]21 | -4.44% |
| CNC(=O)[C@@]12CCO[C@@H]1CCN(Cc1ccc3c(c1)OCO3)C2 | 14.7% |
| COc1cc2c(cc1-c1nc3c(cnn3C(C)C(C)C)[nH]1)OCO2 (centres undefined) | -3.85% |
| CN(C)C(=O)[C@H]1CC[C@@H]2[C@@H](CCN2Cc2ccccn2)O1 | -3.56% |
| CC(=O)N1CC[C@H]2CC(=O)N(C3CCCCC3)CC[C@H]2C1 | -8.93% |
| Cc1cccc(COC[C@@]23CCC[C@@H]2CN(S(=O)(=O)N(C)C)C3)n1 | -4.08% |
| Cn1cccc1C(=O)N1CC[C@H]2[C@H](CO[C@H]2CNS(C)(=O)=O)C1 | 5.31% |
| CC(CN1CC[C@@H]2CCCC[C@@H]2C1)n1cnc2ccccc21 (some centres undefined) | -9.76% |
| Cc1nc(-c2ccc(CC(=O)N3CCN(C(=O)C4CC4)CC3)cc2)cs1 | 7.62% |
| Cc1cccc(CN2C[C@@H]3CN(C(=O)c4ccsc4)C[C@@H]3C2=O)c1 | 5.73% |
| COCC(=O)N1CCC[C@]2(C(=O)N(C)C)CN(c3ccccn3)C[C@@H]2C1 | -0.178% |
| Cc1nc(COC[C@@]23CCC[C@@H]2CN(Cc2cnn(C)c2)C3)cs1 | 2.95% |
| CCN(Cc1nc2c(cnn2C)c(=O)[nH]1)Cc1ccco1 | 7.15% |
| Cc1noc([C@]23COC[C@H]2CN(Cc2cc(C)on2)C3)n1 | 14.7% |
| Cc1cccc(CN2CC[C@H]3C[C@H](C)O[C@@H]3C2)n1 | -3.13% |
| Cc1ccccc1CN1C[C@@H](C(=O)N2CCCCO2)C[C@H]2OCC[C@H]21 | -6.2% |
| CCN1CC[C@@]2(C(=O)N(C)C)CCN(S(=O)(=O)c3ccccc3)CC[C@@H]12 | -6.35% |
| NS(=O)(=O)N1CCc2ccc(NC(=O)Cc3ccc(F)cc3)cc21 | 70.3% |
| Cn1ccnc1C(=O)NC[C@H]1OC[C@@H]2CCN(S(C)(=O)=O)C[C@@H]21 | 12.7% |
| Cc1nc(NCC2CC2)nc2c1COCC21CCN(C(=O)NC(C)C)C1 (centres undefined) | 6.34% |
| Cn1cc(CN2CC[C@@H]3O[C@H](C(=O)N4CCOCC4)C[C@@H]32)cn1 | -11.6% |
| CCNC(=O)N1C[C@@H]2OCC(=O)N(CC3CCCCC3)[C@@H]2C1 | 5.8% |
| CC(C)(C)c1ccc(CN2C[C@H]3C[C@H](O)C[C@H]3C2)c(OCC(N)=O)c1 | 2.62% |

| Compound | Percent Effect |
| --- | --- |
| CCOCC1C[C@@H]2OCCN(C(=O)c3ccc[nH]3)[C@H]2C1 (some centres undefined) | -16.1% |
| N#Cc1ccccc1C(=O)N1C[C@H]2CC[C@@H]1CN(c1ncccn1)C2 | 12.4% |
| Fc1cnc(N2CCO[C@H]3[C@H](OCCN4CCCC4)CC[C@@H]32)nc1 | -0.916% |
| CCS(=O)(=O)N1CCC[C@]2(C(=O)N(C)C)CN(c3ncccn3)C[C@@H]2C1 | 5.41% |
| Cc1ccnn1CCC(=O)N1C[C@H]2CC[C@@H]1CN(CC(=O)N(C)C)C2 | 10.3% |
| CCN1CCO[C@@H]2CN(S(=O)(=O)c3cccs3)CC[C@@H]2C1 | 1.3% |
| COc1cccc(CN2CCCCCC2c2cccs2)c1O (centres undefined) | -21.7% |
| Cc1ccc(CN2CCO[C@@H]3C[C@@H](C(=O)NC(C)C)C[C@H]32)o1 | -8.36% |
| COC[C@]12COC[C@H]1CN(Cc1ccc3ccccc3n1)C2 | 8.31% |
| Cc1ccnn1CCC(=O)N1CCCC[C@]2(C)NC(=O)CCC[C@H]12 | 2.82% |
| COc1cc(CN2CCCCCC2c2cccs2)cc(OC)c1O (centres undefined) | 52.1% |
| CC1=CC[C@@H]2CN(C(=O)c3ccc(-c4nc[nH]n4)cc3)C[C@@H]2C1 | -12.9% |
| O=C(NCc1ccccn1)[C@H]1COC[C@H]2CN(CC3CC3)C[C@H]21 | 7.53% |
| CC(=O)N1CCC(c2cncc(N3CCCCCC3)n2)CC1 | -8.81% |
| c1cnc(NC[C@@H]2CCC[C@@H]3CN(Cc4cccnc4)C[C@@H]32)nc1 | 9.72% |
| COc1cc(CN2CCCCCC2c2cccs2)cc(OC)c1OC (centres undefined) | 1.65% |
| Cc1ccc(C(=O)N2CC[C@@H]3[C@H]2CCC(=O)N3CCN(C)C)cn1 | 15.8% |
| CCN(CC)Cc1cc(C(=O)N2CC[C@@]3(O)CCCC[C@H]3C2)c(C)o1 | -7.09% |
| Cc1ccc(CN2C[C@@H]3CCN(Cc4ccncc4)C(=O)[C@H]3C2)s1 | 54% |
| O=C(c1ccnnc1)N1CCN2C[C@H](OCc3ccccn3)C[C@H]2C1 | 0.376% |
| CN1CCN(C(=O)C[C@@H]2COC[C@H]3CN(c4ccncn4)C[C@@H]23)CC1 | -11.8% |
| CCCc1nc(N2CCCN3CCC[C@H]3C2)c2cnn(C)c2n1 | 7.09% |
| O=C(NC[C@H]1C[C@@H]2CCN1C[C@@H]2CN1CCCCC1)c1ccco1 | -12.3% |
| O=C(NCC1CCOCC1)[C@H]1C[C@@H]2CCN(c3nncs3)C[C@@H]2O1 | -12.4% |
